Our source for the growth values is PubChem BioAssay (NCI).

Test systems include HCT-15 colon; HT29 colon; SNB-75 CNS; SNB-19 CNS; PC-3 prostate; SK-MEL-5 melanoma; UACC-62 melanoma; LOX IMVI melanoma; SK-MEL-28 melanoma; SK-MEL-2 melanoma; EKVX NSCLC; SN12C renal; UO-31 renal; TK-10 renal; ACHN renal; CAKI-1 renal; A498 renal; CCRF-CEM leukemia; MOLT-4 leukemia.
Assay in all cases: NCI-60 one-dose screen, 48 h (100 = growth as untreated, 0 = no growth, -100 = all killed)
Holding throughout (details): 10 µM unless noted

This is part of a sample that, as a whole, favours compounds with a hit. Of some 83,000 tested, about 20% had one in any assay.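 Percent growth is the endpoint: 0 to 100 indicates growth inhibition (40 means 60% inhibition), 0 means no net growth, and negative values indicate cell death.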 Unmarked numbers belong to inactive results. Calls of active or inactive are those of the source. The calls were made as follows: active = growth percent below 10; inactive = the rest.

Take `O=C(OCc1ccc2c(Br)cc(Br)c(O)c2n1)N1CCN(C(=O)c2cc3ccccc3[nH]2)CC1`: the growth is 19.6% in the assay with HCT-15 colon; 59.6% with HT29 colon; 40.5% with SNB-75 CNS; 31.6% in the assay on SNB-19 CNS; 27.5% with PC-3 prostate; 35.5% with SK-MEL-5 melanoma. Besides, the growth was 19% in the assay with UACC-62 melanoma; 28.7% in the assay on LOX IMVI melanoma; 58.1% in the assay with SK-MEL-28 melanoma; 44.8% in the assay on SK-MEL-2 melanoma; 29.9% with EKVX NSCLC; 31.3% with SN12C renal. Besides, the growth in the assay on UO-31 renal was 12.8%; in the assay with TK-10 renal, 47.5%; in the assay on ACHN renal, 14.4%; in the assay on CAKI-1 renal, 23%; in the assay on A498 renal it was 20.3%; with CCRF-CEM leukemia, 21.2%. Further, the growth in the assay with MOLT-4 leukemia is 35.5%.
Regarding `O=C1/C(=C/c2cccc([N+](=O)[O-])c2)COc2ccc(O)c(O)c21`, the growth with HCT-15 colon was -3.34% (active); in the assay on HT29 colon, -12% (active); in the assay with SNB-75 CNS it was 7.32% (active); with SNB-19 CNS it was -47.3% (active); in the assay on PC-3 prostate it was -38.9% (active); in the assay with SK-MEL-5 melanoma it was 16.7%. Further, the growth was -83.3% (active) with UACC-62 melanoma; -93.6% (active) with LOX IMVI melanoma; -48.3% (active) with SK-MEL-28 melanoma; -25.4% (active) in the assay with SK-MEL-2 melanoma; 34.7% in the assay on EKVX NSCLC; -71.3% (active) in the assay on SN12C renal. The growth in the assay with UO-31 renal is -98.8% (active); with TK-10 renal, -48.5% (active); with ACHN renal, -98.4% (active); in the assay with CAKI-1 renal, -67.5% (active); with A498 renal, 99.7%; with CCRF-CEM leukemia, 0.148% (active). Further, the growth in the assay with MOLT-4 leukemia is -1.81% (active).
Consider `COC(=O)c1nc(-c2ccccc2)oc1S(=O)(=O)NCC(c1ccc(Cl)cc1)N1CCCCC1` (stereo not drawn), for which the growth with HCT-15 colon was 49.1%; in the assay with HT29 colon it was 45.8%; with SNB-75 CNS it was 79%; in the assay on SNB-19 CNS, 81.1%; in the assay on PC-3 prostate it was 58.3%; in the assay on SK-MEL-5 melanoma, 86%. In addition, the growth is 85.5% in the assay with UACC-62 melanoma; 43.9% in the assay with LOX IMVI melanoma; 99.7% in the assay on SK-MEL-28 melanoma; 93.8% with SK-MEL-2 melanoma; 104% in the assay with EKVX NSCLC; 75.5% with SN12C renal. In addition, the growth is 61.2% in the assay on UO-31 renal; 67.3% in the assay with TK-10 renal; 68.2% in the assay on ACHN renal; 49.4% in the assay on CAKI-1 renal; 96.4% with A498 renal; -19.2% (active) with CCRF-CEM leukemia. The growth with MOLT-4 leukemia was 1.79% (active).
Consider `Cc1ccc(OCCOCCOCCOCCOc2ccc(C)n(O)c2=S)c(=S)n1O`, for which the growth in the assay with HCT-15 colon was 28.5%; in the assay on HT29 colon it was 23.9%; in the assay on SNB-75 CNS, 33.1%; in the assay on SNB-19 CNS it was 15.3%; in the assay on PC-3 prostate it was 32.7%; in the assay with SK-MEL-5 melanoma it was -15.8% (active). The growth in the assay on UACC-62 melanoma is -0.19% (active); in the assay with LOX IMVI melanoma, 4.26% (active); with SK-MEL-28 melanoma, 31%; with SK-MEL-2 melanoma it was 12.1%; in the assay with EKVX NSCLC, 17.3%; in the assay with SN12C renal, 13.1%. Moreover, the growth in the assay with UO-31 renal is -1.11% (active); in the assay with TK-10 renal it was 33.3%; with ACHN renal, 12.7%; in the assay with CAKI-1 renal, 8.11% (active); in the assay with A498 renal, 29.6%; with CCRF-CEM leukemia, 1.1% (active). In addition, the growth in the assay on MOLT-4 leukemia is 6.72% (active).
Consider `CC1=C2[C@@H](CC1)[C@]1(C)O[C@@](C(C)C)(C[C@H]1OC(=O)CO)[C@H]2OC(=O)CCCc1ccccc1`, for which the growth was 65.7% in the assay with HCT-15 colon; 72.1% in the assay with HT29 colon; 90.8% in the assay on SNB-75 CNS; 92.5% with SNB-19 CNS; 26.9% in the assay with PC-3 prostate; 66.8% in the assay with SK-MEL-5 melanoma. In addition, the growth in the assay on UACC-62 melanoma was 40.2%; in the assay with LOX IMVI melanoma, 52.3%; in the assay on SK-MEL-28 melanoma, 90.2%; in the assay on SK-MEL-2 melanoma, 66.8%; with EKVX NSCLC, 94.1%; in the assay with SN12C renal, 54.9%. Also, the growth in the assay on UO-31 renal was 39.6%; with TK-10 renal it was 88.4%; in the assay with ACHN renal, 56.7%; in the assay on CAKI-1 renal, 59.8%; in the assay with A498 renal, 59.3%; in the assay on CCRF-CEM leukemia, 31.8%. The growth in the assay on MOLT-4 leukemia was 23.5%.
With `N#C/C(Sc1nc2sc3c(c2c(=O)n1Cc1ccccc1)CCCC3)=C1/SC=C(c2ccc(Cl)cc2)N1c1ccccc1`, the growth is 117% with HCT-15 colon; 98.7% in the assay on HT29 colon; 71.2% with SNB-75 CNS; 82.3% in the assay with SNB-19 CNS; 84.2% in the assay with PC-3 prostate; 95.9% in the assay on SK-MEL-5 melanoma. For the same molecule, the growth is 90.3% in the assay with UACC-62 melanoma; 82.1% in the assay on LOX IMVI melanoma; 109% in the assay on SK-MEL-28 melanoma; 106% with SK-MEL-2 melanoma; 106% in the assay on EKVX NSCLC; 98% in the assay with SN12C renal. In addition, the growth in the assay on UO-31 renal was 63.7%; in the assay on TK-10 renal, 107%; in the assay with ACHN renal, 92.7%; with CAKI-1 renal, 91.4%; in the assay with A498 renal, 120%; with CCRF-CEM leukemia, 0.897% (active). Also, in the assay on MOLT-4 leukemia, the growth was 92.3%.
As to `O=C(/C=C/c1ccc(Cl)cc1)c1ccc(-n2cc(CN3CCN(c4cc5c(cc4F)c(=O)c(C(=O)O)cn5C4CC4)CC3)nn2)cc1`, the growth was 95.8% in the assay on HCT-15 colon; 78.2% with HT29 colon; 91.6% with SNB-75 CNS; 84.1% in the assay on SNB-19 CNS; 89% with PC-3 prostate; 81.6% in the assay on SK-MEL-5 melanoma. The growth with UACC-62 melanoma is 74.6%; in the assay with LOX IMVI melanoma it was 56.9%; in the assay on SK-MEL-28 melanoma, 85.4%; in the assay with SK-MEL-2 melanoma, 99.1%; in the assay on EKVX NSCLC it was 96.6%; in the assay with SN12C renal, 58.2%. The growth was 65.1% with UO-31 renal; 92.4% with TK-10 renal; 89.9% in the assay with ACHN renal; 75.5% in the assay with CAKI-1 renal; 60.5% with A498 renal; 74.6% in the assay on CCRF-CEM leukemia. Further, the growth in the assay with MOLT-4 leukemia is 81.7%.
